Experimental data as given in PubChem BioAssay (NCATS).
Records with an inconclusive call do not appear. A call without a number means that no potency is given here. Active and inactive are the calls of the source. Calls come from the whole dose curve; as a rule, active = well fitted inhibition curve with a large enough effect; inconclusive = small, poorly fitted or top-dose-only effect; inactive = no such curve, though single readings can be large or run the other way.

experiment: S16 Schwann cell PMP22 intronic element firefly luciferase assay (AID 624032); settings: S16 rat Schwann cells, PMP22 element FLuc, 24 h; series mostly up to 57.5 µM; note: nearly all actives have a fitted effect of over 30% in size
Source text: Charcot-Marie-Tooth-Association [CMTA]
National Center for Advancing Translational Sciences [NCATS]
Charcot-Marie-Tooth (CMT) disease was first characterized by Jean-Martin Charcot and Pierre Marie in France and, independently, by Howard Henry Tooth in England in 1886. CMT is one of the most common inherited neurological diseases, affecting approximately 1 in 2,500 Americans. […] The most prevalent type of CMT is known as CMT1A and caused by a duplication of the PMP22 gene which leads to over-expression of this protein. PMP22 is a glycosylated intrinsic membrane protein accounting for 2-5% of the myelin protein content, and its over-expression results in demyelination and subsequently axonal loss.
A pair of cellular transcription-based assays was developed in the S16 rat Schwann cell lines (Hai, M., et al., 2002) stably transfected with orthogonal reporters - firefly luciferase (Fluc) and beta-lactamase (beta-Lac) - whose expression is driven by an intronic regulatory element of the PMP22 gene (Jones, E.A., et al., 2011) to recapitulate endogenous expression of PMP22. The current assay employs Fluc to report on PMP22 expression. A comprehensive library of approved drugs, the NCGC Pharmaceutical Collection (Huang, R., et al., 2011), was screened in the cross-validating platform of the orthogonal reporter assays to identify drug modulators inhibitory towards PMP22 expression.
A set of counter-screens was devised to address non-specific activity of the library. An ATP-dependent CellTiter-Glo assay (developed by Promega Corp) was utilized to control cell viability. In addition, biochemical Fluc enzyme assay was performed to assess direct inhibition of the Fluc enzymatic activity.
Hai, M., Muja, N., DeVries, G.H., Quarles, R.H. and Patel, P.I. Comparative analysis of Schwann cell lines as model systems for myelin gene transcription studies. J Neurosci Res, 2002. 69(4): pp 497-508
Huang, R., Southall, N., Wang, Y., Yasgar A., Shinn P., Jadhav, A. , Nguyen, D.-T. and Austin, C.P., The NCGC pharmaceutical collection: a comprehensive resource of clinically approved drugs enabling repurposing and chemical genomics. Sci Transl Med, 2011. 3(80): p. 80ps16.
S16 Schwann cell PMP22 intronic element firefly luciferase assay
The FLuc-expressing S16 cells were seeded in white solid 1536-well plates at between 500-750 cells/4uL in DMEM medium containing 10% FBS, w/o phenol red. After overnight incubation at 37 degree Celsius/5% C02, 23 nL of compounds or DMSO were delivered to each well using a pin tool, followed by 24h-incubation at 37 degree Celsius/5% C02. Then 4 uL ONE-Glo luminescent substrate mix (Promega) was added to each well. Luminescence was measured on a ViewLux plate reader (Perkin Elmer). The % activity was determined by normalizing to the average readings of PTC124 (a positive control) - treated cells relative to DMSO-treated cells (0% Activity). The concentration-effect curves were then classified based on curve quality (r2), response magnitude and degree of measured activity.
Potency is the fitted concentration of half-maximal effect.

Row | Structure (SMILES) | Potency | activity change, negative = inhibition
1 | c1ccc2c(c1)sc1ccccc12 | inactive | –
2 | Cn1c(=O)c2[nH]cnc2n(C)c1=O | inactive | –
3 | O=C1Nc2ccc(Cl)cc2C(c2ccccc2)=NC1O (stereo not given) | inactive | –
4 | Nc1nc(N)nc(NC2CC2)n1 | inactive | –
5 | O=c1oc2ccccc2c(O)c1Cc1c(O)c2ccccc2oc1=O | inactive | –
6 | O=C1OC(c2ccc(O)c(S(=O)(=O)O)c2)(c2ccc(O)c(S(=O)(=O)O)c2)c2c(Br)c(Br)c(Br)c(Br)c21 | inactive | –
7 | Nc1ccc([As](=O)(O)O)cc1 | inactive | –
8 | CCOC(=O)CC(SP(=S)(OC)OC)C(=O)OCC (stereo not given) | inactive | –
9 | CCC(C)(C)c1ccc(O)cc1 | inactive | –
10 | O=C1c2ccccc2C(=O)c2ccccc21 | inactive | –
11 | O=C(N/N=C/c1ccc([N+](=O)[O-])o1)c1cc([N+](=O)[O-])cc([N+](=O)[O-])c1O | inactive | –
12 | COC(=O)C(c1ccccc1)C1CCCCN1 (stereo not given) | inactive | –
13 | CC(C)(C)NCC(O)c1ccccc1Cl (stereo not given) | inactive | –
14 | CC(C)(C)NCC(O)c1cc(Cl)c(N)c(C(F)(F)F)c1 (stereo not given) | inactive | –
15 | COc1ccc2c(c1OC)C(=O)O[C@H]2[C@@H]1c2cc3c(cc2CCN1C)OCO3 | inactive | –
16 | CCCCC/C=C\C/C=C\C/C=C\C/C=C\CCCC(=O)NCC(=O)O | – | -9.07% [at 5.34 µM] (inactive)
17 | CN1C(=O)CCS(=O)(=O)C1c1ccc(Cl)cc1 (stereo not given) | inactive | –
18 | NCCc1ccc(O)cc1 | inactive | –
19 | Cc1nnc2n1-c1ccc(Cl)cc1C(c1ccccc1Cl)=NC2 | inactive | –
20 | O=C1CN=C(c2ccccc2)c2cc([N+](=O)[O-])ccc2N1 | inactive | –

Row | Structure (SMILES) | Potency | activity change, negative = inhibition
21 | C=CCc1ccc(O)c(OC)c1 | inactive | –
22 | CC(C)c1cccc(C(C)C)c1O | inactive | –
23 | O=C1c2ccccc2C(=O)C1C(=O)C(c1ccccc1)c1ccccc1 | inactive | –
24 | CN1C(=O)COc2c(C(=O)NC3CN4CCC3CC4)cc(Cl)cc21 (stereo not given) | inactive | –
25 | COc1ccc2c(c1)C13CCCC[C@@H]1C(C2)N(C)CC3 (stereo not given in full) | inactive | –
26 | CN1C(=O)C(O)N=C(c2ccccc2)c2cc(Cl)ccc21 (stereo not given) | inactive | –
27 | CC(C)(C)c1ccc(O)cc1 | inactive | –
28 | O=c1[nH]oc2c1CCNC2 | inactive | –
29 | CCOP(=S)(OCC)Oc1ccc2c(C)c(Cl)c(=O)oc2c1 | 8.09 µM (active) | –
30 | C[C@](O)(CS(=O)(=O)c1ccc(F)cc1)C(=O)Nc1ccc(C#N)c(C(F)(F)F)c1 | 16.1 µM (active) | –
31 | O=P1(N(CCCl)CCCl)NCCCO1 (stereo not given) | inactive | –
32 | CNC(C)(C)Cc1ccccc1 | inactive | –
33 | CN=C(NC#N)NCCSCc1nc[nH]c1C | inactive | –
34 | O=C(CCCN1CCC2(CC1)C(=O)NCN2c1ccccc1)c1ccc(F)cc1 | inactive | –
35 | COCCCOc1ccnc(CS(=O)c2nc3ccccc3[nH]2)c1C (stereo not given) | inactive | –
36 | O=C1Nc2ccc(Cl)cc2C(c2ccccc2Cl)=NC1O (stereo not given) | inactive | –
37 | C=C(C)[C@H]1CN[C@H](C(=O)O)[C@H]1CC(=O)O | inactive | –
38 | COP(=S)(OC)Oc1ccc(S(=O)(=O)N(C)C)cc1 | inactive | –
39 | CN1C(=O)CC(=O)N(c2ccccc2)c2cc(Cl)ccc21 | inactive | –
40 | O=C(O[C@H]1CN2CCC1CC2)N1CCc2ccccc2[C@@H]1c1ccccc1 | inactive | –
